TDP1 cell CPT: DT40-hTDP1 cell growth loss with CPT | actives 12% (n = 420,000) | Potency, µM (titrated, usually from 46.2 µM), for inactives: at the highest dose activity change, negative = growth inhibition, most hits filed as inhibitors | chicken DT40 Tdp1-/-;hTDP1 cells + 20 nM CPT, ATP luminescence, 48 h; also: nearly all actives have a fitted effect of over 55% in size
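Chicken DT40 Tdp1-/- cells complemented with human TDP1, 400 cells/well, exposed to compounds plus 20 nM camptothecin for at least 48 h at 37 C; viability read as ATP content by CellTiter-Glo luminescence.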
HT1080NT lethal: kills 2HG-producing HT-1080-NT fibrosarcoma cells. HT-1080-NT fibrosarcoma viability, CellTiter-Glo ATP luminescence, 48 h. Potency, µM (top dose mostly 46.1 µM), inactives show top-dose activity, negative = less viability, hits mostly cytotoxic. actives 1.6% (n = 360,000). AID 686970;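 also: NT is the 2HG producing partner of a matched IDH1 knockdown line; 0% = DMSO-treated cells and -100% = media-only wells without cells; nearly all actives have a fitted effect of over 55% in size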
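HT-1080-NT fibrosarcoma cells (2HG-overproducing), 750 cells/well in RPMI with 5% FBS, dosed after 2 h and incubated 48 h at 37C. CellTiter-Glo luminescence normalized to DMSO and no-cell wells; concentration-response curves fitted and classed.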
KB-V1 cytotox: KB-V1 MDR subline cytotoxicity; actives 3.4% (n = 400,000); AID 1347076; Potency, µM (doses to about 46.1 µM), usual class: cytotoxic; KB-V1 MDR cells viability, CellTiter-Glo, 72 h; also: nearly all actives have a fitted effect of over 60% in size
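Cytotoxicity via CellTiter-Glo luminescence after 72 h compound exposure at 37 degrees C. Cells: drug-selected KB-V1 line, DMEM phenol-red free plus 10% FBS. Compounds tested at multiple concentrations; normalized data fitted to concentration-effect curves.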
KB-3-1 tox: KB-3-1 parental cell cytotoxicity | KB-3-1 viability, CellTiter-Glo ATP luminescence, 72 h | Potency, µM (titrated, usually from 46.1 µM), usual class: cytotoxic | actives 1.4% (n = 400,000); also: nearly all actives have a fitted effect of over 60% in size
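Screening of KB-3-1 cells (DMEM, 10% FBS, phenol-red free) ran from lowest to highest compound concentration; after 72 h at 37 °C viability was read luminescently and curves fitted.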
HT1080 IDH1KD tx: HT-1080 IDH1 knockdown cell toxicity (counter line) | AID 686971 | actives 2% (n = 360,000) | HT-1080 IDH1 knockdown viability, ATP luminescence, 48 h | Potency, µM (doses to about 46.1 µM), without a hit: at the top dose activity, negative = toxicity, hits mostly cytotoxic;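 also: 0% = DMSO wells and -100% = cell-free medium wells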
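Knockdown cells (IDH1KD HT-1080) received compounds 2 h after plating at 750 cells/well and were kept 48 h at 37 °C in 5% FBS RPMI. A CellTiter-Glo luminescence read gave % activity for curve fitting.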
DT40 TDP1 no CPT: qHTS for Inhibitors of human tyrosyl-DNA phosphodiesterase 1 (TDP1): qHTS in cells in absence of CPT; DT40 Tdp1-/- hTDP1 cells, no CPT, ATP luminescence, 48 h; AID 686978, 2013; actives 15% (n = 420,000); Potency, µM (doses to about 46.2 µM), inactives show at the top dose activity change, negative = growth inhibition, actives largely listed as inhibitors; also: nearly all actives have a fitted effect of over 55% in size
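No-CPT arm: Tdp1-/-;hTDP1 DT40 cells (400/well) plus compounds, incubated ≥48 hr at 37 °C. Readout CellTiter-Glo luminescence.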
An asterisk follows results filed as active; i = inactive; ? = inconclusive; . = no result given; [ ] = remark or other dose. A selection: hits, their analogues and other compounds. The true share with any hit is near 19%. Calls follow the shape of the dose curve; as a rule, active = well fitted curve in the direction sought with a large enough effect; inconclusive = small, poorly fitted or top-dose-only effect, or another doubt; inactive = no such curve, though single readings can be large; an effect the other way counts as inactive or inconclusive. Unless noted, % is scaled to controls: 0 for no effect and ±100 for the full control effect; potency is read from the fitted curve at half-maximal effect.

SMILES | TDP1 cell CPT | HT1080NT lethal | KB-V1 cytotox | KB-3-1 tox | HT1080 IDH1KD tx | DT40 TDP1 no CPT
COc1ccc(OC)c(S(=O)(=O)Nc2ccc3c(c2)C(=O)OC3)c1 | 12µM* | 18µM* | i | i | 21µM* | 8.2µM*
O=C(/C=C/c1c(Cl)nc2ccccn12)N1CCN(c2ccc(F)cc2)CC1 | ? | 12% | ? | i | 7% | 26µM*
COc1ccc(NC(=O)c2noc(C(C)C)c2[N+](=O)[O-])cc1 | ? | 23µM* | i | i | ? | ?
Cc1ccc(C(C)C)c(OCCCN(C)Cc2ccccc2)c1 | 16µM* | -22% | 12µM* | i | ? | 23µM*
CCOC(=O)C(CC)n1cnc2c(nnn2-c2ccc(OC)cc2)c1=O (centres undefined) | 5% | 4%[9.24 µM] | i | i | 0% | -9%
COC(=O)CSc1nnc(-c2ccccc2OC)o1 | -17% | 7% | i | i | -8% | -1%
COc1cc(NS(=O)(=O)c2ccc(NC(C)=O)cc2)nc(OC)n1 | 0% | 12% | i | i | 6% | -7%
O=[N+]([O-])c1ccc(S(=O)(=O)N2CCN(c3ccnc4cc(Cl)ccc34)CC2)cc1 | 18µM* | 11% | i | i | -1% | ?
N#Cc1ccc(CSc2ccc(S(=O)(=O)N3CCCC3)cn2)cc1 | ? | -2%[9.24 µM] | i | i | -6% | 26µM*
CCCN(CCC)C(=O)COc1cc(=O)n(CC)c2ccccc12 | ? | 10% | i | i | 7% | ?
COc1ccc(-n2cnc3cc(NS(=O)(=O)c4ccccc4)ccc32)cc1 | ? | ? | ? | i | ? | 21µM*
Cc1ccc(-c2nn3c(C)nnc3c3ccccc23)cc1S(=O)(=O)NC(C)(C)CO | ? | -10% | i | i | ? | ?
Cc1nnc(N2CCC(C(=O)NCCc3ccccc3)CC2)c2nn(-c3ccccc3)c(C)c12 | ? | . | i | i | . | 26µM*
CCOC(=O)c1cc2c(C)[nH]c(C)c2cc(C(=O)OCC)c1=O | ? | -1% | i | i | -4% | 7.3µM*
CCn1c(SCC(=O)NC2CCCC2)nnc1-c1ccccn1 | 10% | 8% | i | i | 14% | 5%
CCCCC1=CC2=C(c3ccco3)C(=O)C(C)(OC(=O)c3ccc(OC)cc3)C(=O)C2=CN1Cc1ccc2c(c1)OCO2 (centres undefined) | 9.2µM* | 2% | i | i | -5% | 13µM*
COC(=O)C1=C(C)NC(C)=C(C(=O)OCCN2CCN(C(c3ccccc3)c3ccccc3)CC2)C1c1cccc([N+](=O)[O-])c1 (centres undefined) | 6.7µM* | . | . | . | . | 4.7µM*
COc1cc(-c2nc(-c3ccccc3)c(-c3ccc(Br)cc3)[nH]2)cc(OC)c1O | ? | . | i | i | . | ?
COc1ccc(-n2c(=O)c3c4c(sc3n(Cc3c(F)cccc3Cl)c2=O)CN(C(C)=O)CC4)cc1OC | ? | . | i | i | . | ?
O=C(Nc1cccn(Cc2c(Cl)cccc2Cl)c1=O)c1c(Cl)cccc1Cl | ? | -8% | 3.7µM* | 21µM* | -9% | ?
O=c1c2c3c(sc2n(CCN2CCCCC2)c(=O)n1Cc1ccco1)CCCCC3 | 13µM* | ? | ? | i | ? | 18µM*
O=C(NC(=S)NNC(=O)c1ccco1)c1ccc(Br)cc1 | ? | -30% | i | i | ? | ?
CCC(CC)NC(=O)CN1CCN(S(=O)(=O)c2cccs2)CC1 | 11% | 4% | i | i | 5% | -3%
Cc1cccc(CS(=O)(=O)c2cn(CC(=O)N3CCOCC3)c3ccccc23)c1 | -2% | -3% | i | i | 0% | -15%
CN(CC(=O)Nc1cccc(F)c1)C(=O)CCCn1c(=O)oc2ccccc21 | ? | 0% | i | i | 2% | -4%
SMILES | TDP1 cell CPT | HT1080NT lethal | KB-V1 cytotox | KB-3-1 tox | HT1080 IDH1KD tx | DT40 TDP1 no CPT
CCNC(=O)C1CCCN(C(=O)c2ccc(N(C)C)cc2)CC1 (centres undefined) | -13% | ? | i | i | 25% | 12%
c1ccc(-c2csc(NNC3=NCCCCC3)n2)cc1 | 2.1µM* | ? | ? | i | ? | 1.8µM*
COc1ccc(CCNC(=O)CCS(=O)(=O)c2cc(Br)cc3c2N(C(C)=O)CC3)cc1OC | -1% | . | i | i | . | -13%
Cc1cc(S(=O)(=O)Nc2cc3c(cc2Cl)n(C)c(=O)c(=O)n3C)ccc1F | -22% | . | i | i | . | ?
CC(=O)N(C)c1ccc(NC(=S)Nc2ccc(C(C)C)cc2)cc1 | 16µM* | 1% | i | i | -2% | 26µM*
CCN(CC)S(=O)(=O)c1ccc(NC(=O)c2ccc(Cl)nc2)cc1 | ? | -7% | i | i | -15% | 23µM*
O=C(CN(CCO)Cc1ccccc1)N1CCN(S(=O)(=O)c2ccccc2)CC1 | -2% | -1% | i | i | -1% | -6%
Cc1cccc(-c2nc3scc(CCNC(=O)c4ccc(Br)o4)n3n2)c1 | ? | . | i | i | . | ?
Cc1cc(C)c(NC(=O)Cn2c(=O)nc(-c3ccccc3)c3cc(Cl)ccc32)c(C)c1 | 5% | . | . | . | . | ?
CSc1ccccc1NC(=O)CN(C)Cc1ccc(Br)cc1 | -6% | -1% | i | i | -23% | ?
CCCN(CCC)c1nn2c(=O)c(C(=O)NCc3cccc(OC)c3)cnc2s1 | ? | . | . | . | . | 16µM*
CCC1(c2ccccc2)CN(C)C1=O (centres undefined) | 3% | 1% | i | i | -1% | -13%
O=S(=O)(c1cccs1)N1CCN(CC(O)COc2cc(Cl)ccc2Cl)CC1 (centres undefined) | ? | -25% | 8.2µM* | ? | ? | 23µM*
O=C(NC1CCCCC1)Oc1ccccc1 | 17% | 13% | i | i | 14% | -25%
Cc1ccccc1Cn1nnc2c(=O)[nH]c(C3CCN(C(=O)c4ccccc4Cl)CC3)nc21 | 16µM* | . | i | i | . | 26µM*
CCOc1ccccc1NC(=O)Cn1c(=O)n(Cc2nc(C)no2)c(=O)c2ccccc21 | -10% | . | i | i | . | -19%

High-throughput results (PubChem BioAssay)
